The panel holds about 83,000 compounds, 20% with a hit somewhere; the sample as a whole holds those more often.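 48-hour exposure, single concentration, 96-well plates; percent growth endpoint where 0 means no net growth. Active: below 10.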 A number with no mark means an inactive call. Active and inactive are the calls of the source.

Some test systems named below: NCI-H23 lung; NCI-H226 lung; NCI-H322M lung; HOP-62 NSCLC; NCI-H460 lung; HOP-92 NSCLC; NCI-H522 lung; A549/ATCC NSCLC; 786-0 renal; COLO 205 colon; DU-145 prostate; K-562 leukemia; MALME-3M melanoma; MDA-MB-231 breast; RXF 393 renal; SF-268 CNS; SF-539 CNS; UACC-257 melanoma; M14 melanoma; SF-295 CNS.
What all share (experiment): NCI-60 one-dose screen, 48 h (100 = growth as untreated, 0 = no growth, -100 = all killed)
What all share (details): 10 µM unless noted

On to `COc1ccc(/C=C\c2cc(OC)c(OC)c(OC)c2)cc1OCC(=O)Nc1nc2ccc(C(F)(F)F)cc2s1`, for which the growth in the experiment with NCI-H23 lung was 40.1%; in the experiment with NCI-H226 lung it was 45.8%; in the experiment on NCI-H322M lung, 64.7%; in the experiment with HOP-62 NSCLC it was 45.4%; in the experiment on NCI-H460 lung, 7.6% (active); with HOP-92 NSCLC, 46.6%. Moreover, the growth with NCI-H522 lung is -39.2% (active); in the experiment with A549/ATCC NSCLC, 27.1%; with 786-0 renal it was 83.2%; in the experiment on COLO 205 colon it was 95.3%; in the experiment with DU-145 prostate, 0.679% (active); in the experiment on K-562 leukemia, 16%. Besides, the growth is 43.8% in the experiment on MALME-3M melanoma; 12.8% in the experiment with MDA-MB-231 breast; -4.84% (active) in the experiment on RXF 393 renal; 43% in the experiment with SF-268 CNS; -18.6% (active) in the experiment on SF-539 CNS; 50% in the experiment with UACC-257 melanoma. For the same compound, in the experiment with M14 melanoma, the growth is 22.3%.

Regarding `O=C(O)CNC(=O)C(Cl)(Cl)Cl`, the growth in the experiment with NCI-H23 lung was 106%; in the experiment on NCI-H226 lung, 94.1%; with NCI-H322M lung, 97.7%; in the experiment on HOP-62 NSCLC, 107%; in the experiment on NCI-H460 lung it was 96.2%; with HOP-92 NSCLC, 87.2%. The growth in the experiment with NCI-H522 lung is 85.1%; in the experiment with A549/ATCC NSCLC it was 98.2%; with 786-0 renal it was 98.8%; with COLO 205 colon it was 106%; in the experiment on DU-145 prostate, 107%; in the experiment with K-562 leukemia it was 108%. The growth is 97.6% in the experiment on MALME-3M melanoma; 103% in the experiment with MDA-MB-231 breast; 92.1% with RXF 393 renal; 104% with SF-268 CNS; 103% with SF-539 CNS; 88% with UACC-257 melanoma. In addition, in the experiment on M14 melanoma, the growth is 107%.

Regarding `CC12CC(=O)C3(SC#N)C(CCC4=CC(=O)CCC43C)C1CCC2=O` (stereo unspecified), the growth is 99.1% in the experiment on NCI-H23 lung; 94.1% with NCI-H226 lung; 96% in the experiment on NCI-H322M lung; 106% with HOP-62 NSCLC; 96.2% in the experiment with NCI-H460 lung; 90.7% in the experiment on HOP-92 NSCLC. In addition, the growth was -3.58% (active) with NCI-H522 lung; 107% in the experiment on A549/ATCC NSCLC; 90% in the experiment on 786-0 renal; 66% with COLO 205 colon; 46.2% in the experiment on DU-145 prostate; 89% in the experiment with K-562 leukemia. For the same compound, the growth with MALME-3M melanoma was 50.2%; in the experiment on MDA-MB-231 breast it was 100%; with RXF 393 renal it was 56.5%; in the experiment with SF-268 CNS, 101%; with UACC-257 melanoma it was 75.9%; with M14 melanoma, 89%.

For `COc1cc(NC(C)CCCNC2CN3CCC2CC3)c2ncccc2c1` (stereo unspecified), the growth in the experiment with NCI-H23 lung was 84.5%; with NCI-H226 lung, 87.4%; with NCI-H322M lung it was 63.3%; in the experiment with HOP-62 NSCLC it was 75.8%; with NCI-H460 lung it was 106%; with HOP-92 NSCLC, 46.6%. Moreover, the growth in the experiment with NCI-H522 lung was 82.1%; in the experiment on A549/ATCC NSCLC, 95.1%; in the experiment on 786-0 renal, 62.5%; in the experiment with COLO 205 colon, 35.3%; with DU-145 prostate, 112%; in the experiment on K-562 leukemia it was 22.8%. The growth was 81.3% in the experiment with MALME-3M melanoma; 55.1% in the experiment on MDA-MB-231 breast; 66.1% in the experiment with RXF 393 renal; 89.6% with SF-268 CNS; 82.3% with SF-539 CNS; 39.9% in the experiment with UACC-257 melanoma. In the experiment with M14 melanoma, the growth is 51.2%.

Turning to `COC[C@@H]1C[C@@]2(C)[C@@H](CC[C@@H]3[C@@H]2CC[C@@]2(C)[C@H]3CC[C@]2(C)O)CC1=O`, the growth is 108% in the experiment on NCI-H23 lung; 106% with NCI-H226 lung; 105% in the experiment with NCI-H322M lung; 107% in the experiment on HOP-62 NSCLC; 101% with NCI-H460 lung; 100% with HOP-92 NSCLC. The growth is 73.6% in the experiment with NCI-H522 lung; 90.6% in the experiment with A549/ATCC NSCLC; 94.9% in the experiment with 786-0 renal; 109% in the experiment with COLO 205 colon; 102% in the experiment on DU-145 prostate; 85.8% with K-562 leukemia. In addition, the growth with MALME-3M melanoma was 96.4%; with MDA-MB-231 breast it was 116%; in the experiment with RXF 393 renal, 105%; with SF-268 CNS, 102%; in the experiment on SF-539 CNS, 90.7%; with UACC-257 melanoma, 83.2%. The growth with M14 melanoma was 94.5%.

In the case of `O=[N+]([O-])c1ccc(OP(=O)(CCl)N(CCCl)CCCl)cc1` (stereo unspecified), the growth in the experiment on NCI-H23 lung was 108%; in the experiment on NCI-H226 lung, 98.9%; in the experiment with NCI-H322M lung, 103%; with HOP-62 NSCLC, 93.5%; in the experiment with NCI-H460 lung, 105%; in the experiment with HOP-92 NSCLC, 114%. Further, the growth in the experiment on NCI-H522 lung is 74.8%; in the experiment on A549/ATCC NSCLC, 102%; in the experiment on 786-0 renal, 97.9%; in the experiment with COLO 205 colon, 112%; in the experiment on DU-145 prostate, 110%; in the experiment on K-562 leukemia, 97.1%. Moreover, the growth in the experiment with MALME-3M melanoma is 109%; in the experiment on MDA-MB-231 breast, 124%; in the experiment on RXF 393 renal, 101%; in the experiment with SF-268 CNS, 104%; in the experiment on SF-539 CNS, 105%; with UACC-257 melanoma it was 99.9%. For the same compound, the growth in the experiment with M14 melanoma is 98.6%.

On to `O=C(NCCN1CC1)C(=O)NCCN1CC1`, for which the growth was 90.5% with NCI-H23 lung; 87.4% with NCI-H226 lung; 102% in the experiment with NCI-H322M lung; 84.5% in the experiment with HOP-62 NSCLC; 58% with NCI-H460 lung; 103% in the experiment on HOP-92 NSCLC. Further, the growth is 62.7% in the experiment on NCI-H522 lung; 75.3% in the experiment with A549/ATCC NSCLC; 98.3% in the experiment on 786-0 renal; 88.7% with COLO 205 colon; 90.2% in the experiment on DU-145 prostate; 87.9% in the experiment with K-562 leukemia. Further, the growth in the experiment on MALME-3M melanoma is 103%; in the experiment on MDA-MB-231 breast, 99.3%; in the experiment with SF-268 CNS, 77.8%; with SF-295 CNS, 51%; in the experiment on SF-539 CNS it was 101%; with UACC-257 melanoma, 85.1%. Further, the growth with M14 melanoma is 92.9%.

For the compound `CC(C)(N)Cc1ccccc1`, the growth in the experiment with NCI-H23 lung is 113%; with NCI-H226 lung it was 107%; in the experiment on NCI-H322M lung, 105%; with HOP-62 NSCLC it was 118%; with NCI-H460 lung, 111%; in the experiment on HOP-92 NSCLC, 87.8%. For the same compound, the growth was 90.9% with NCI-H522 lung; 103% in the experiment on A549/ATCC NSCLC; 91.3% with 786-0 renal; 116% in the experiment with COLO 205 colon; 115% with DU-145 prostate; 92.8% in the experiment on K-562 leukemia. Further, the growth with MALME-3M melanoma was 112%; in the experiment on MDA-MB-231 breast, 119%; in the experiment with SF-268 CNS it was 113%; in the experiment on SF-295 CNS, 98.1%; in the experiment with SF-539 CNS, 107%; with UACC-257 melanoma, 101%. Besides, the growth with M14 melanoma is 105%.

These data come from PubChem BioAssay (NCI).
